# Shown are actives, neighbours in structure and some others; about 6.2% of the full set was active somewhere.
# S2 tox: reduces viability in counter-screen for ATXN expression inhibitors; S2 cells (HEK-293 line with an ATXN2-luciferase reporter) viability, CellTiter-Fluor protease fluorescence, 24 h; 400,000 compounds, 0.49% hits; AID 651635; Potency, µM (highest dose often 56.7 µM), hits mostly cytotoxic; also: nearly all actives have a fitted effect of over 40% in size
# KB-3-1 cytotox: KB-3-1 parental cell cytotoxicity. KB-3-1 viability, CellTiter-Glo ATP luminescence, 72 h. Potency, µM (doses to about 46.1 µM), usual class: cytotoxic. 400,000 compounds, 1.4% hits. AID 1347075; also: % is scaled to controls: 0 for no effect and ±100 for the full control effect; nearly all actives have a fitted effect of over 60% in size
#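 Using CellTiter-Glo luminescence, growth of non-resistant KB-3-1 adenocarcinoma cells is assessed 72 h after pin-tool compound addition at 37 °C. Normalized responses across the concentration series yield fitted curves.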
# ATXN2 expr inh: ATXN2 expression inhibition. HEK-293 ATXN2-luciferase reporter, luminescence, 24 h. Potency, µM (top dose mostly 57 µM), without a hit: top-dose activity change, negative = inhibition, usual class: inhibitors. 360,000 compounds, 0.72% hits; also: % is scaled to controls: 0 for no effect and ±100 for the full control effect; nearly all actives have a fitted effect of over 55% in size
#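 qHTS (up to 57 uM final) was run with 24 h compound exposure of reporter cells at 37 °C. Each well was multiplexed: SteadyGlo luminescence measured ATXN2-luciferase expression after a fluorogenic Gly-Phe-AFC viability readout (25 uM final).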
# HT1080NT lethal: kills 2HG-producing HT-1080-NT fibrosarcoma cells; HT-1080-NT fibrosarcoma viability, CellTiter-Glo ATP luminescence, 48 h; Potency, µM (doses to about 46.1 µM), for the others: at the highest dose activity, negative = less viability, most hits filed as cytotoxic; 360,000 compounds, 1.6% hits; AID 686970;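 also: NT is the 2HG producing partner of a matched IDH1 knockdown line; 0% = DMSO-treated cells and -100% = media-only wells without cells; nearly all actives have a fitted effect of over 55% in size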
#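 A 48-hour cytotoxicity screen used HT-1080-NT cells plated 2 hours before compound delivery. ATP-based CellTiter-Glo luminescence measured viability, normalized to DMSO and no-cell controls.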
# HT1080 IDH1KD tx: kills HT-1080 cells with IDH1 knockdown | HT-1080 IDH1 knockdown viability, ATP luminescence, 48 h | Potency, µM (titrated, usually from 46.1 µM), inactives show top-dose activity, negative = toxicity, hits mostly cytotoxic | 360,000 compounds, 2% hits;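 also: 0% = DMSO wells and -100% = cell-free medium wells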
#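 CellTiter-Glo luminescence after 48 h compound exposure at 37 degrees C of IDH1-knockdown HT-1080 cells in 5% FBS RPMI. %Activity scaled between DMSO wells and cell-free media wells, with curves fitted and assigned curve classes.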
# KB-V1 cytotox: kills drug-selected multidrug resistant KB-V1 cells | KB-V1 MDR cells viability, CellTiter-Glo, 72 h | Potency, µM (series often up to 46.1 µM), actives largely listed as cytotoxic | 400,000 compounds, 3.4% hits | AID 1347076; also: % is scaled to controls: 0 for no effect and ±100 for the full control effect; nearly all actives have a fitted effect of over 60% in size
#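 In this primary screen, KB-V1 cells overexpressing P-gp are incubated with library compounds (lowest to highest concentration) for 72 h at 37 degrees C before a luminescent ATP viability read.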
# The depositor's hits bear a star; i = inactive; ? = inconclusive; nt = no result given; ! = a repeat was not active; [ ] = dose if it differs, or a comment. Calls follow the shape of the dose curve; as a rule, active = well fitted curve in the direction sought with a large enough effect; inconclusive = small, poorly fitted or top-dose-only effect, or another doubt; inactive = no such curve, though single readings can be large; an effect the other way counts as inactive or inconclusive. Potency is read from the fitted curve at half-maximal effect.
SMILES,S2 tox,KB-3-1 cytotox,ATXN2 expr inh,HT1080NT lethal,HT1080 IDH1KD tx,KB-V1 cytotox
CCC(C)NC(=O)Cn1c(=O)n(CC2CCC(C(=O)NC)CC2)c(=O)c2sccc21 (stereo not given),i,i,13%,nt,nt,?
CCN(CC)c1ccc(NC(=O)c2ccco2)c(C)c1,i,i,18%,4%,-10%,i
O=C(NN1CCOCC1)c1cc(-c2cccc(Cl)c2)nc2ccccc12,i,i,-13%,4%,-11%,12µM*
Cc1cccc(-n2cc(CN(C)Cc3nccn3C)c(-c3cccc(F)c3)n2)c1,?,i,nt,?,?,i
C[C@H](CO)N1C[C@H](C)[C@@H](CN(C)Cc2ccccc2)Oc2c(NC(=O)C3CCCCC3)cccc2C1=O,20µM*,?,?,-20%,-19%,?
Cn1nccc1C(=O)NCC1CCC2(CCN(Cc3ccc(-c4ccc(Cl)cc4)o3)CC2)O1 (stereo not given),i,nt,nt,nt,nt,nt
COc1cccc(C(=O)Nc2cc3c(cc2Cl)OCCCO3)c1,i,i,60%,3%,12%,23µM*
CN(C)CCNC(=O)c1ccc(Sc2ccc(Br)cc2)c([N+](=O)[O-])c1,i,?,-15%,23µM*,18µM*,?
COc1ccc(CN(CC2CCCO2)C(=O)CN2C(=O)C(C)Oc3ccc(C)cc32)cc1OC (stereo not given),i,i,-5%,-2%,-5%,?
CCn1ccnc1CN(C)Cc1cn(-c2cccc(C)c2)nc1-c1cccc(F)c1,25µM*,?,nt,-16%,-29%,?
CCOC(=O)N1CCN(C(=O)/C(=C/c2ccc(OC)c(OC)c2)NC(=O)c2ccccc2)CC1,i,i,-2%,10%,6%,i
Cc1ccc(N/N=C/c2cccnc2)cc1,?,?,50%,?,8.2µM*,21µM*
COCc1c(C(=O)N2CCN(C3CCCCC3)CC2)cnn1-c1ncc(C)c(-c2cccs2)n1,i,nt,nt,nt,nt,nt
CCOC(=O)C[C@H]1c2ccccc2S(=O)(=O)N1Cc1cccc(C(F)(F)F)c1,i,16µM*!,-11%,0%,0%,10µM*!
Cc1cc(C)c2c(c1)/C(=N/Nc1ccc(S(N)(=O)=O)cc1[N+](=O)[O-])CCC2,i,i,nt,-8%,-5%,?
CN(C(=O)COc1ccccc1C(=O)NCCOc1ccccc1)c1ccccc1,?,15µM*,?,21µM*,?,8.2µM*
CCOC(=O)c1c(NC(=O)C2COc3ccccc3O2)sc2c1CC(C)(C)NC2(C)C (stereo not given),?,?,-15%,?,16µM*,i
O=C1CCC(c2ccccc2)c2ccccc21 (stereo not given),i,i,-23%,0%,2%,i
CCc1ccc(C(=O)COC(=O)C(Cc2c[nH]c3ccccc23)NC(=O)c2ccc(CC)cc2)cc1 (stereo not given),nt,i,nt,nt,nt,i
CCCCn1nnnc1C1(C)CCC(=O)N1CCCn1ccnc1 (stereo not given),?,13µM*,-30%,?,?,i
COc1cc2nc(N(CCCN(C)C)C(=O)c3ccc(C(=O)c4ccccc4)cc3)sc2cc1OC,nt,i,?,0%,-1%,i
O=C(Nc1ccccc1C(=O)Nc1nnc(C(F)(F)F)s1)c1ccccc1,?,?,?,3.3µM*,4.6µM*,?
Cc1cc(NC2CCCCC2)nc(NCc2ccccc2)n1,?,?,?,?,?,i
COc1nc(Nc2ccc(O)cc2)nc(OC(C(F)(F)F)C(F)(F)F)n1,i,?,0%,-2%,-11%,i
COc1ccccc1NC(=O)c1cc2c(CO)cnc(C)c2oc1=Nc1cccc(C(N)=O)c1,14µM*,i,nt,-2%,2%,i
SMILES,S2 tox,KB-3-1 cytotox,ATXN2 expr inh,HT1080NT lethal,HT1080 IDH1KD tx,KB-V1 cytotox
COc1cccc(NC(=O)c2cc(CN3CCOCC3)on2)c1,i,i,24%,nt,nt,i
COC(=O)C1(C)CN(S(=O)(=O)c2ccc(C)cc2)c2cc(OC)ccc2C1=O (stereo not given),i,?,-3%,-7%,-22%,?
Cc1ccc(-c2cn3c(n2)sc2cc(C(=O)NC4CCCCCC4)ccc23)cc1,nt,i,nt,nt,nt,i
O=C(COC(=O)c1ccccc1OCc1cccc(Br)c1)Nc1ccc(Br)cc1,nt,?,nt,nt,nt,i
CCOC(=O)C(Cc1ccc(O)cc1)Nc1nc2ccccc2o1 (stereo not given),i,i,12%,7%,-2%,21µM*
COc1ccc(C2CC(=O)N3C(=C2C#N)SCC3(O)c2ccccc2)cc1 (stereo not given),i,i,42%,-14%,?,21µM*
COC(=O)c1c(C)oc2ccc(N(C(=O)c3ccncc3)S(=O)(=O)c3ccc(C)cc3)cc12,?,5.2µM*,-20%,2.6µM*,2.6µM*,1.6µM*
O=C(O)c1cc(NC(=O)c2ccc(Cl)c([N+](=O)[O-])c2)cc(C(=O)O)c1,i,i,14%,24%,24%,i
CC(=O)c1ccc(NC2=C(N3CCOCC3)C(=O)c3ccccc3C2=O)cc1,?,i,?,?,?,26µM*
O=C(CC(=O)c1ccccc1)CS(=O)(=O)c1ccccc1,?,i,5%,4%,-18%,12µM*
CCc1nnc(NC(=O)CSc2nnc(C3CCCCC3)n2-c2cccc(Cl)c2)s1,i,i,8%,3%,4%,4.1µM*
O=C(NC(Nc1ncc(S(=O)(=O)c2ccc([N+](=O)[O-])cc2)s1)(C(F)(F)F)C(F)(F)F)c1ccc(Cl)cc1,?,21µM*,14µM*,3.3µM*,?,?
Cc1cc(C)c(C(N)=O)c(SCC(=O)c2ccc(Cl)cc2)n1,i,i,0%,0%,-6%,i
O=C(NCc1ccc2c(c1)CCN2C(=O)c1ccccc1)c1cc2ccccc2[nH]1,nt,i,nt,nt,nt,i
CCOc1ccc(-n2ccnc2SCC(=O)Nc2cc(C)on2)cc1,i,i,-14%,1%,-9%,15µM*
CCN(CC(=O)Nc1ccccc1OC)CC(=O)Nc1ccccc1-c1ccccc1,i,21µM*,-29%,15µM*,7.3µM*,8.2µM*
O=C(/C=C\c1cccs1)c1c(O)ccc2ccc(=O)oc12,i,?,-1%,?,23µM*,i
COc1ccc(-c2c(-c3ccc(O)cc3O)n[nH]c2C(F)(F)F)cc1,i,i,-3%,?,?,i
CCC(c1ccc(O)c(O)c1)C(CC)c1ccc(O)c(O)c1 (stereo not given),nt,i,?,23µM*,21µM*,i
CCOC(=O)C1CCCN(c2ncnc3c2cnn3-c2ccc(Cl)cc2)C1 (stereo not given),i,i,?,11%,?,13µM*
COc1ccc(Nc2nnc(SCc3cn4c(C)cccc4n3)s2)cc1,i,12µM*,0%,-15%,-23%,?

# Source: PubChem BioAssay (National Center for Advancing Translational Sciences (NCATS))
